Assay results from PubChem BioAssay (Tox21).
Values joined by “and” are separate entries in the source; they are usually repeats but may differ in a detail not shown here. Identical values can stand only once. Inconclusive results are not listed. The source holds several records for some structures; these can differ, active in one and inactive in another. Active and inactive are the calls of the source. Calls follow the shape of the full dose curve.

Assay: qHTS assay for small molecules that induce genotoxicity in human embryonic kidney cells expressing luciferase-tagged ATAD5 - cell viability (AID 651634); also: nearly all actives have a fitted effect of over 25% in size
Details: HEK293T ATAD5-luc cells viability, CellTiter-Fluor, 15.5 h; series mostly up to 83.3 µM; activity, negative = cytotoxicity: at the top concentration
Method in brief: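 Cytotoxicity counterscreen in HEK293T cells bearing an ATAD5-luciferase reporter: live-cell protease activity measured by CellTiter-Fluor fluorescence after 15.5 hr compound exposure.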
% is scaled to controls: 0 for no effect and ±100 for the full control effect; potency is read from the fitted curve at half-maximal effect.

Row | SMILES | activity, negative = cytotoxicity | Potency
1 | CC(C)CCOC(=O)c1ccc(N(C)C)cc1 | 23.2% (inactive) | 
2 | CC(N)=O | 28.2% [at 260 µM] (inactive) | 
3 | CCCCCCCCCCCCc1ccccc1O |  | 30.6 µM (active)
4 | N[C@@H]1CONC1=O | 13.5% (inactive) | 
5 | O=C(Cl)c1cccc(C(=O)Cl)c1 |  | inactive
6 | CC(=O)CC(=O)Nc1ccc2[nH]c(=O)[nH]c2c1 | -3.57% (inactive) | 
7 | C1COC(NC(C2CC2)C2CC2)=N1 | 12.9% (inactive) | 
8 | CCCCCC(=O)O[C@]1(C(C)=O)CC[C@H]2[C@@H]3CCC4=CC(=O)CC[C@]4(C)[C@H]3CC[C@@]21C |  | inactive
9 | c1cc(C(c2ccc(OCC3CO3)cc2)C(c2ccc(OCC3CO3)cc2)c2ccc(OCC3CO3)cc2)ccc1OCC1CO1 (configuration not stated) |  | inactive
10 | CC(C)(c1ccccc1)c1ccc(Nc2ccc(C(C)(C)c3ccccc3)cc2)cc1 |  | inactive
11 | CC(=O)C1=C(C)[C@@H]2C[C@@]3(C1)[C@H](C)CC[C@H]3C2(C)C |  | inactive
12 | C=CC(=O)OCCCCCCOC(=O)C=C |  | 31 µM (active)
13 | CCC(C)(Oc1ccc(C2(c3ccc(OC(C)(CC)C(=O)O)cc3)CCCCC2)cc1)C(=O)O (configuration not stated) | 18.8% (inactive) | 
14 | O=C(OCc1ccccc1)c1ccc(O)cc1 |  | inactive
15 | COc1nc(C)nc(Cl)c1NC1=NCCN1 | 10.4% [at 39.1 µM] (inactive) | 
16 | O=Nc1ccc(Nc2ccccc2)cc1 |  | 48.8 µM (active)
17 | CCC(=O)/C=C/C1C(C)=CCCC1(C)C (configuration not stated) | -14.1% (inactive) | 
18 | COc1ccc(COC(C)=O)cc1 |  | inactive

Row | SMILES | activity, negative = cytotoxicity | Potency
19 | CCCCCCCCCCCCCC[P+](CCCC)(CCCC)CCCC |  | 30.5 µM (active) and 27.3 µM (active)
20 | Oc1ccc(Cl)cc1Cc1cc(Cl)ccc1O | -23.2% (inactive) | 
21 | Oc1c(Cl)cc(Cl)cc1Sc1cc(Cl)cc(Cl)c1O |  | 11.9 µM (active) and 30.7 µM (active) and 48.6 µM (active)
22 | CNCCC(Oc1ccc(C(F)(F)F)cc1)c1ccccc1 (configuration not stated) | -25.3% (inactive) | 
23 | O |  | inactive
24 | CCn1c2ccccc2c2cc(N)ccc21 |  | inactive
25 | Cc1c(O)cccc1C(=O)N[C@@H](CSc1ccccc1)[C@H](O)CN1C[C@H]2CCCC[C@H]2C[C@H]1C(=O)NC(C)(C)C |  | 21.1 µM (active) and 23.7 µM (active)
26 | Nc1ccc2cc3ccccc3cc2c1 |  | inactive
27 | NC(=Nc1ccccc1)Nc1ccccc1 |  | inactive
28 | BrC1CCC(Br)C(Br)CCC(Br)C(Br)CCC1Br (configuration not stated) | -18.5% (inactive) | 
29 | COc1ccc(Cc2cnc(N)nc2N)cc1OC | 13% (inactive) | 
30 | CCCCC(CC)COC(=O)CC(C(=O)OCC(CC)CCCC)S(=O)(=O)O (configuration not stated) |  | inactive
31 | CC[C@]1(O)C[C@@H]2CN(CCc3c([nH]c4ccccc34)[C@@](C(=O)OC)(c3cc4c(cc3OC)N(C)[C@H]3[C@@](O)(C(=O)OC)[C@H](OC(C)=O)[C@]5(CC)C=CCN6CC[C@]43[C@@H]65)C2)C1 |  | 133 nM (active) and 168 nM (active)
32 | CCCOC(=O)c1cc(O)c(O)c(O)c1 |  | inactive
33 | CCCN[C@H]1CCc2nc(N)sc2C1 |  | inactive
34 | CCOc1ccc2c(c1)C(C)=CC(C)(C)N2 |  | inactive
35 | CCCCCCC(O)CCCCCCCCCCC(=O)O (configuration not stated) | -8.33% (inactive) | 

Assay: qHTS assay for small molecule disruptors of the mitochondrial membrane potential - cell viability (AID 720634); also: nearly all actives have a fitted effect of over 20% in size;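 as to activity change, negative = cytotoxicity: human HepG2 liver cancer cells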
Details: HepG2 viability, ATP luminescence (CellTiter-Glo), 1 h; series mostly up to 83.2 µM; activity change, negative = cytotoxicity: at the top concentration
Method in brief: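 After overnight attachment at 37 C, HepG2 cells received compound or DMSO vehicle for 1 hr. Viability is then taken from ATP-driven luminescence following a 30 min room-temperature CellTiter-Glo step.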

Row | SMILES | activity change, negative = cytotoxicity | Potency
36 | CC(N)=O | 9.48% [at 257 µM] (inactive) | 
37 | CCCCCCCCCCCCc1ccccc1O |  | inactive
38 | N[C@@H]1CONC1=O | 5.33% (inactive) | 
39 | O=C(Cl)c1cccc(C(=O)Cl)c1 |  | inactive
40 | CC(=O)CC(=O)Nc1ccc2[nH]c(=O)[nH]c2c1 | 2.94% (inactive) | 
41 | C1COC(NC(C2CC2)C2CC2)=N1 | -4.28% (inactive) | 
42 | CCCCCC(=O)O[C@]1(C(C)=O)CC[C@H]2[C@@H]3CCC4=CC(=O)CC[C@]4(C)[C@H]3CC[C@@]21C | -21.1% (inactive) | 
43 | c1cc(C(c2ccc(OCC3CO3)cc2)C(c2ccc(OCC3CO3)cc2)c2ccc(OCC3CO3)cc2)ccc1OCC1CO1 (configuration not stated) |  | inactive
44 | CC(C)(c1ccccc1)c1ccc(Nc2ccc(C(C)(C)c3ccccc3)cc2)cc1 |  | inactive
45 | C=CC(=O)OCCCCCCOC(=O)C=C |  | inactive
46 | CCC(C)(Oc1ccc(C2(c3ccc(OC(C)(CC)C(=O)O)cc3)CCCCC2)cc1)C(=O)O (configuration not stated) | 9.33% (inactive) | 
47 | COc1nc(C)nc(Cl)c1NC1=NCCN1 | -8.38% [at 39.1 µM] (inactive) | 
48 | CCC(=O)/C=C/C1C(C)=CCCC1(C)C (configuration not stated) | -8.82% (inactive) | 
49 | COc1ccc(COC(C)=O)cc1 |  | inactive
50 | CCCCCCCCCCCCCC[P+](CCCC)(CCCC)CCCC |  | 34.2 µM (active) and 24.3 µM (active)
51 | Oc1ccc(Cl)cc1Cc1cc(Cl)ccc1O |  | 6.68 µM (active) and 221 nM (active)

Row | SMILES | activity change, negative = cytotoxicity | Potency
52 | Oc1c(Cl)cc(Cl)cc1Sc1cc(Cl)cc(Cl)c1O |  | 13.7 µM (active) and inactive
53 | O |  | inactive
54 | CC(C)(C)NC(=O)[C@@H]1CN(Cc2cccnc2)CCN1C[C@@H](O)C[C@@H](Cc1ccccc1)C(=O)N[C@H]1c2ccccc2C[C@H]1O |  | 13.3 µM (active) and inactive
55 | CCn1c2ccccc2c2cc(N)ccc21 |  | inactive
56 | Cc1c(O)cccc1C(=O)N[C@@H](CSc1ccccc1)[C@H](O)CN1C[C@H]2CCCC[C@H]2C[C@H]1C(=O)NC(C)(C)C |  | inactive
57 | Nc1ccc2cc3ccccc3cc2c1 | -10.3% [at 95.3 µM] (inactive) | 
58 | NC(=Nc1ccccc1)Nc1ccccc1 |  | inactive
59 | CC(=O)Nc1ccc(C(=O)CCl)cc1 |  | inactive and 27.3 µM (active)
60 | BrC1CCC(Br)C(Br)CCC(Br)C(Br)CCC1Br (configuration not stated) |  | inactive
61 | COc1ccc(Cc2cnc(N)nc2N)cc1OC | 2.95% (inactive) | 
62 | CCCCC(CC)COC(=O)CC(C(=O)OCC(CC)CCCC)S(=O)(=O)O (configuration not stated) |  | inactive
63 | CC[C@]1(O)C[C@@H]2CN(CCc3c([nH]c4ccccc34)[C@@](C(=O)OC)(c3cc4c(cc3OC)N(C)[C@H]3[C@@](O)(C(=O)OC)[C@H](OC(C)=O)[C@]5(CC)C=CCN6CC[C@]43[C@@H]65)C2)C1 |  | inactive
64 | CCCOC(=O)c1cc(O)c(O)c(O)c1 |  | inactive
65 | CCCN[C@H]1CCc2nc(N)sc2C1 |  | inactive
66 | CCOc1ccc2c(c1)C(C)=CC(C)(C)N2 |  | inactive
67 | CCCCCCC(O)CCCCCCCCCCC(=O)O (configuration not stated) |  | inactive and 54.5 µM (active)
